Measurements published in PubChem BioAssay (Tox21).
Results filed as inconclusive are left out. Unmarked numbers belong to inactive results. The source made the active and inactive calls. The call rests on the fitted dose curve.

The compounds below were run against Beta-2 adrenergic receptor (Homo sapiens) (UniProt P07550) (assay: Adrenergic beta2 receptor (ADRB2) small molecule antagonists, cell-based qHTS assay (AID 1963592; further: nearly all actives have a fitted effect of over 50% in size)). Conditions: CHO-ADRB2 cells, isoproterenol-stimulated cAMP HTRF ratio, 0.5 h; series mostly up to 92.4 µM; activity change, negative = inhibition: at the top concentration.
Text: U.S. Tox21 Program National Center for Advancing Translational Sciences [NCATS] Division of Preclinical Innovation [DPI] U.S. Environmental Protection Agency [EPA] National Institutes of Environmental Health Sciences [NIEHS] National Toxicology Program [NTP] U.S. Food and Drug Administration [FDA] Tox21 Assay Overview: Beta adrenergic receptors (Beta-ARs) belong to the G-protein coupled receptor (GPCR) superfamily, includes three subtypes - beta1, beta2, and beta3. Beta1-AR is the predominant receptor subtype expressed in the heart, and beta2-AR is expressed in the kidney, lung, blood vessel and in the heart, and beta3 is found in the adipocytes. Beta1 and 2 ARs couple to Gs protein and elevate cyclic adenosine mono phosphate (cAMP), which activates protein kinase A and leads to the downstream signaling responsible for the physiological actions. Beta-AR agonists or antagonists are the most prescribed therapeutic agents for heart failure and asthma, and these were one of the first target receptors for the rational drug design. Tox21 10K compound library was screened using the cAMP-Gs dynamic assay (Cisbio Bioassays, Shelton, CT) to identify agonists/antagonists of the Gs-coupled human adrenergic, beta2 receptor (ADRB2) in the CHO-ADRB2 cell line (Codex BioSolutions, Inc. Gaithersburg, MD), which stably over-expresses ADRB2. The principle of cAMP-Gs dynamic assay is based on HTRF technology, which facilitates the fluorescence resonance energy transfer (FRET) between donor Europium cryptate and acceptor d2-labeled cAMP. The cAMP generated within cells competes with the red acceptor, d2-labled cAMP, for binding to the monoclonal anti-cAMP-cryptate (Europium donor). An increase in intracellular cAMP leads to the disruption of FRET signal, and the signal is inversely proportional to the cAMP concentration. Propranolol HCl (Sigma-Aldrich, St. Louis, MO) was used as a positive control in the screening.
Tox21 Assay Protocol Summary: CHO-ADRB2 cells were dispensed at 1,000/well in 4uL assay medium into white/solid 1536-well plates (Greiner Bio-One North America Inc., Monroe, NC) using a Multidrop Combi dispenser (ThermoFisher Scientific, Waltham, MA). The assay plates were incubated at 37C and 5% CO2 for an overnight (18-20hr). Then positive control and test compounds dissolved in DMSO were transferred to the assay plates at 23nL using a Pintool station (Wako, San Diego, CA). Following the compound and positive control transfer, 1uL agonist-stimulation mix containing 1nM Isoproterenol HCl, 100uM IBMX and 25uM Ro-20-1724 was added to each well of the assay plates using BioRAPTR Flying Reagent Dispenser (FRD, Beckman Coulter, Brea, CA). The assay plates were incubated at room temperature for 0.5hr. Then 2.5ul each d2-labled cAMP and anti-cAMP-cryptate solutions were added separately to each well of the assay plates using an FRD and the assay plates were incubated at room temperature for 1hr. The fluorescence signal was measured at two different wavelengths (665nm and 615nm) using an Envision plate reader (Perkin Elmer, Shelton, CT). Data were expressed as the ratio of 665 nm/615 nm.
On the % scale 0 is the no-effect control and ±100 the full control effect; potency means the concentration at half of the fitted maximal effect.

Sequence of Beta-2 adrenergic receptor (Homo sapiens) (P07550 whole entry, looked up): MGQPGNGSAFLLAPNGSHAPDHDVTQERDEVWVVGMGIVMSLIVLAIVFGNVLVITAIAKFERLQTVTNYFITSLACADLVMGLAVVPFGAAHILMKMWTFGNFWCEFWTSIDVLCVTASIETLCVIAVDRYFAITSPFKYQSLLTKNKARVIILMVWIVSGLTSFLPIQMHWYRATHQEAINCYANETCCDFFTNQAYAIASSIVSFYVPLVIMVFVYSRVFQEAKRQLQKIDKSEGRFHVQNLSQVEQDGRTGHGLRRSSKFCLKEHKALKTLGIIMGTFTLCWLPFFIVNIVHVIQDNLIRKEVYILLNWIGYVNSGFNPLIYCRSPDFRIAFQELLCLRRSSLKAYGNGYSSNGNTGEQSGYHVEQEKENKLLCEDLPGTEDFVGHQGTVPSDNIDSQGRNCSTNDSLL

For `CCC(=O)Oc1ccc(/C(CC)=C(\CC)c2ccc(OC(=O)CC)cc2)cc1`, which “activity change, negative = inhibition” value is on record?
The value was -3.52%.

`CN1CCN(c2cc3c(nn2)Oc2ccccc2N3C)CC1` was tested. Which activity change, negative = inhibition did it give?
Its activity change, negative = inhibition is 3.6% [at 19 µM].

Which “activity change, negative = inhibition” value does the source give for `O=C(O)C(=O)Cc1ccccc1` here?
Its value is -9.13%.

How did the activity change, negative = inhibition turn out when `CN(C)C(=O)NC1(c2ccccc2)CCN(CCC[C@]2(c3ccc(Cl)c(Cl)c3)CCCN(C(=O)c3ccccc3)C2)CC1` was run?
The activity change, negative = inhibition was 9.65% [at 19 µM].

`O=Cc1ccccc1Cl` was tested. Which “activity change, negative = inhibition” value did it give?
Its value is -8.59%.

Which “activity change, negative = inhibition” value does the source give for `COC(=O)[C@@H]1CC2=CC(=O)CC[C@]2(C)[C@@]23O[C@@H]2C[C@@]2(C)[C@@H](CC[C@@]24CCC(=O)O4)[C@H]13` here?
The value was 2.64% [at 42.5 µM].

`C[C@@H]1C[C@H]2[C@@H]3CCC4=CC(=O)C=C[C@]4(C)[C@@]3(Cl)[C@@H](O)C[C@]2(C)[C@@]1(OC(=O)c1ccco1)C(=O)CCl` was tested. Which “activity change, negative = inhibition” value did it give?
Its value is -7.27% [at 42.5 µM].

With `Cn1c(NCCN(CCO)CCCc2ccc([N+](=O)[O-])cc2)cc(=O)n(C)c1=O` as the compound, how does the “activity change, negative = inhibition” value read?
Its value is 0.0249% [at 42.5 µM].

`CCOc1ccc(O)cc1` was tested. Which “activity change, negative = inhibition” value did it give?
Its value is -1.64%.

With `Nc1ccc(C(=O)Nc2ccccc2N)cc1` as the compound, how does the “activity change, negative = inhibition” value read?
The value was 1.35% [at 42.5 µM].

`CC(C)(C)CCCCCCOC(=O)c1ccccc1C(=O)OCCCCCCC(C)(C)C` was tested. Which “activity change, negative = inhibition” value did it give?
Its value is 11.3%.

For `CC1=CCCC(C)(C)C12CCC(C)O2` (stereo not given), which “activity change, negative = inhibition” value is on record?
The value was -0.0531%.

Which “activity change, negative = inhibition” value does the source give for `C=COCCOCCOC=C` here?
Its value is -13.4%.

Which “activity change, negative = inhibition” value does the source give for `ClC(Cl)Cl` here?
The value was 2.24%.

For `CC(C)NCC(O)c1cc(O)cc(O)c1` (stereo not given), which “activity change, negative = inhibition” value is on record?
The value was 0.159% [at 42.5 µM].

For `CCCC1CCOC(C)S1` (stereo not given), which “activity change, negative = inhibition” value is on record?
Its value is -10.4%.

Which “activity change, negative = inhibition” value does the source give for `O=C(CN1CCNCC1)NC1CCCCC1` here?
The value was -0.388% [at 42.5 µM].

How did the “activity change, negative = inhibition” value turn out when `O=C(OCCOCCOCCOC(=O)c1ccccc1)c1ccccc1` was run?
Its value is 4.65%.

`CCCC(=O)OC(C)(C)Cc1ccccc1` was tested. Which “activity change, negative = inhibition” value did it give?
Its value is -4.45%.

`CCCCCCCC/C=C\CCCCCCCC(=O)OCCOC(=O)CCCCCCC/C=C\CCCCCCCC` was tested. Which “activity change, negative = inhibition” value did it give?
Its value is -0.46%.

With `CC1(C)SC(C)(C)SC(C)(C)S1` as the compound, how does the “activity change, negative = inhibition” value read?
The value was -3.13%.

`CCCCCCCC/C=C\CCCCCCCC(=O)NCc1ccc(O)c(OC)c1` was tested. Which “activity change, negative = inhibition” value did it give?
Its value is 6.33% [at 42.5 µM].

How did the Potency turn out when `CN(C)CCOC(c1ccccc1)c1ccccc1` was run?
The Potency was “inactive”.

For `CC(C)n1nc(-c2cc3cc(O)ccc3[nH]2)c2c(N)ncnc21`, which “activity change, negative = inhibition” value is on record?
Its value is -0.699% [at 42.5 µM].

`CCN(CC)CCNC(=O)COc1ccc(OC)cc1` was tested. Which “activity change, negative = inhibition” value did it give?
The value was 3.57% [at 42.5 µM].

With `Cc1ccc(C(N)=O)cc1N` as the compound, how does the “activity change, negative = inhibition” value read?
Its value is -0.0827%.

Which “activity change, negative = inhibition” value does the source give for `COC(C(=O)O)c1ccccc1` (stereo not given) here?
Its value is 0.875%.

`C1CCOC1` was tested. Which “activity change, negative = inhibition” value did it give?
Its value is -2.16%.

For `C=CC(=O)OCC(C)OCC(C)OCC(C)OC(=O)C=C` (stereo not given), which “activity change, negative = inhibition” value is on record?
The value was -0.998%.

`CCOc1ccc2c(c1)C(C)CC(C)(C)N2` (stereo not given) was tested. Which “activity change, negative = inhibition” value did it give?
Its value is 8.69%.

How did the “activity change, negative = inhibition” value turn out when `CC(S)C(C)S` (stereo not given) was run?
Its value is 7.96%.

For `CCCCCCCCOC(=O)c1cc(O)c(O)c(O)c1`, which “activity change, negative = inhibition” value is on record?
The value was -3.41%.

With `CN1C(C(=O)Nc2ccccn2)=C(O)c2sccc2S1(=O)=O` as the compound, how does the “activity change, negative = inhibition” value read?
Its value is -15.1% [at 42.5 µM].

Which activity change, negative = inhibition does the source give for `C[C@@H]1CN(c2c(F)c(F)c3c(=O)c(C(=O)O)cn(C4CC4)c3c2F)C[C@H](C)N1` here?
Its activity change, negative = inhibition is -4.7% [at 19 µM].

With `OC/C(Br)=C(\Br)CO` as the compound, how does the “activity change, negative = inhibition” value read?
The value was 5.03%.

How did the Potency turn out when `CN1CCN(CCC(=O)N2c3ccccc3Sc3ccc(C(F)(F)F)cc32)CC1` was run?
The Potency was 29.8 µM (active).

For `CN(C)C(=N)N=C(N)N`, which Potency is on record?
The Potency was “inactive”.

How did the “activity change, negative = inhibition” value turn out when `CCC(C)C(C)=O` (stereo not given) was run?
Its value is -10.9%.

For `COC(=O)CC(C)=O`, which “activity change, negative = inhibition” value is on record?
Its value is -4.46%.

How did the “activity change, negative = inhibition” value turn out when `CC(C)(C)c1ccc(OCC2CO2)cc1` (stereo not given) was run?
Its value is -10.4%.
